Experimental findings from PubChem BioAssay (NCATS) are described below.

Records with an inconclusive call do not appear. Unmarked numbers belong to inactive results. Activity calls are given as the source filed them. The call rests on the fitted dose curve; in most records, active means well fitted inhibition curve with a large enough effect; inconclusive means small, poorly fitted or top-dose-only effect; inactive means no such curve, though single readings can be large or run the other way.

Experiment [1] has as its system Zika virus NS2B-NS3 protease (unlinked complex). Kind of experiment: Primary screen GU Rhodamine qHTS for Zika virus inhibitors: Unlinked NS2B-NS3 protease assay (AID 1347159). Further: nearly all actives have a fitted effect of over 60% in size. In a few lines:
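Compounds, tested up to 114 microM, were incubated for 15 minutes with 25 nM unlinked NS2B-NS3 protease at pH 8.0. Cleavage of 1.5 microM Rhodamine110 substrate was then followed by fluorescence for 15 minutes.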
For orientation: qHTS replaces the single test concentration by a dilution series.

For experiment [2], the system named is Zika virus NS2B-NS3 protease (linked construct). Put plainly: Primary screen NINDS Rhodamine qHTS for Zika virus inhibitors (AID 1347160). Further: nearly all actives have a fitted effect of over 55% in size. In a few lines: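 Percent inhibition, normalized to uninhibited and enzyme-free controls, is fitted to a 4-parameter Hill equation. Fluorescence change comes from a 15-min cleavage of 1.5 microM bis-peptide Rhodamine110 substrate by 25 nM linked NS2B-NS3 at room temperature.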
Potency means the concentration at half of the fitted maximal effect.

In the case of `CC1=C2CC3OC3(C)CCC3OC3(C)CC2OC1=O` (stereo unspecified), the Potency entry in experiment [1] and in experiment [2] was “inactive” in each case.
For `CC1=C(C)C(=O)OC(C(C)C2C(O)CC3C4C5OC5C5(O)CC(OC6OC(CO)C(O)C(O)C6O)CC(O)C5(C)C4CCC32C)C1` (stereo unspecified), the Potency result in experiment [1] and in experiment [2] was “inactive” in each case.
In the case of `C=C1C(=O)O[C@H]2[C@H]1[C@@H](OC(=O)C(C)CO)C[C@@]1(C)[C@H](O)CCC(=O)[C@H]21` (stereo partly specified), the Potency result in experiment [1] and in experiment [2] was “inactive” in each case.
With `C=C1C(OC(C)=O)C(=O)C2C(C)(C)C(OC(C)=O)CCC2(C)C1CC(OC(C)=O)/C(C)=C/COC(C)=O` (stereo unspecified), the Potency result in experiment [1] and in experiment [2] was “inactive” throughout.
As to `CC1(C)CC[C@]2(C(=O)O)CC[C@]3(C)C(=CCC4[C@@]5(C)CC[C@H](O[C@@H]6O[C@H](C(=O)O)[C@@H](O)[C@H](O)[C@H]6O)C(C)(CO)C5CC[C@]43C)C2C1` (stereo partly specified), the Potency result in experiment [1] and in experiment [2] was “inactive” in each case.
`CC(C)CNC(=O)/C=C/CCCCc1ccc2c(c1)OCO2`: the Potency result in experiment [1] and in experiment [2] was “inactive” each time.
Regarding `CCC(=O)NS(=O)(=O)c1ccc(-c2c(-c3ccccc3)noc2C)cc1`, the Potency entry in experiment [1] and in experiment [2] was “inactive” each time.
Take `COC(=O)C1=CO[C@@H](O[C@@H]2O[C@H](COC(=O)/C=C/c3cc(OC)c(O)c(OC)c3)[C@@H](O)[C@H](O)[C@H]2O)[C@@H]2C(CO)=CC[C@H]12`: the Potency entry in experiment [1] and in experiment [2] was “inactive” throughout.
As for `CC(=O)O[C@H](C[C@@H](C)[C@H]1C(=O)[C@H](O)[C@@]2(C)[C@@H]3CCC4C(C)(C)[C@@H](O[C@@H]5OC[C@H](O)[C@H](O)[C@H]5O)CC[C@@]45C[C@@]35CC[C@]12C)[C@@H]1OC1(C)C` (stereo partly specified), the Potency result in experiment [1] and in experiment [2] was “inactive” each time.
For `Nc1nonc1C(=Nc1ccc(F)c(Cl)c1)NO`, the Potency result in experiment [1] and in experiment [2] was “inactive” each time.
As for `CO/N=C(/C(=O)N[C@@H]1C(=O)N2C(C(=O)O)=C(CSC(=O)c3ccco3)CS[C@H]12)c1csc(N)n1`, the Potency in experiment [1] was 35.5 µM (active); in experiment [2], 25.1 µM (active).
With `CC[C@H]1OC(=O)[C@H](C)[C@@H](OC2C[C@@](C)(OC)[C@@H](O)[C@H](C)O2)[C@H](C)[C@@H](OC2O[C@H](C)C[C@H](NC)[C@H]2O)[C@](C)(O)C[C@@H](C)CN(C)[C@H](C)[C@@H](O)[C@]1(C)O` (stereo partly specified), the Potency entry in experiment [1] and in experiment [2] was “inactive” throughout.
Take `O=C1NCc2nc3ccccc3c(=O)n2C1Cc1c[nH]c2ccccc12` (stereo unspecified): the Potency entry in experiment [1] and in experiment [2] was “inactive” throughout.
For `COc1cc(C2Oc3c(O)cc(CCCO)cc3C2CO)ccc1O[C@H]1O[C@H](C)[C@@H](O)[C@H](O)[C@@H]1O` (stereo partly specified), the Potency result in experiment [1] and in experiment [2] was “inactive” each time.
With `c1ccc(Cc2ncc3c(n2)CCNCC3)cc1`, the Potency entry in experiment [1] and in experiment [2] was “inactive” throughout.
With `C[C@@H]1CC[C@]2(C(=O)O)CC[C@]3(C)C(=CCC4[C@]5(C)C(CC[C@]43C)C(C)(C)[C@@H](O)[C@H](O)[C@@H]5O)C2[C@]1(C)O` (stereo partly specified), the Potency entry in experiment [1] and in experiment [2] was “inactive” throughout.
For `CNc1nc(Nc2cnn([C@H]3CCN(C4COC4)C[C@@H]3F)c2Cl)ncc1C(F)(F)F`, the Potency result in experiment [1] and in experiment [2] was “inactive” throughout.
Regarding `O=C(COc1ccc(Cl)cc1)NC1CCC(NC(=O)COc2ccc(Cl)cc2)CC1` (stereo unspecified), the Potency result in experiment [1] and in experiment [2] was “inactive” each time.
Turning to `OCCc1ccc(O[C@@H]2O[C@H](CO)[C@@H](O)[C@H](O)[C@H]2O)c(O)c1`, the Potency entry in experiment [1] and in experiment [2] was “inactive” each time.
Turning to `CC1=CCC2C(C)(CO)CCCC2(CO)C1CO` (stereo unspecified), the Potency in experiment [1] and in experiment [2] was 15.8 µM (active) in each case.
`CN1C(=O)N[C@@H](Cc2c[nH]c3c(Cl)cccc23)C1=O`: the Potency entry in experiment [1] and in experiment [2] was “inactive” each time.
Take `CN[C@@H]1[C@@H](O)[C@@H](O[C@@H]2[C@@H](O)[C@H](O[C@H]3O[C@H](CN)[C@@H](O)[C@H](O)[C@H]3O)[C@@H](N)C[C@H]2NC(=O)[C@@H](O)CN)OC[C@]1(C)O`: the Potency result in experiment [1] and in experiment [2] was “inactive” each time.
`COC12CC3C(C(C)C1=CC(=O)O2)C(O)C(OC(C)=O)C1C(C)(C)C(OC(C)=O)CCC31C` (stereo unspecified): the Potency entry in experiment [1] and in experiment [2] was “inactive” each time.
For the molecule `COc1cc2c(Nc3ccc(Cl)c(Cl)c3F)ncnc2cc1OCC1C[C@@H]2CN(C)C[C@@H]2C1` (stereo partly specified), the Potency entry in experiment [1] and in experiment [2] was “inactive” throughout.
With `CC1OC(OC2C(C)OC(OC3C(OC(=O)/C=C/c4ccc(O)cc4)C(CO)OC(OC4(COC(=O)/C=C/c5ccc(O)cc5)OC(CO)C(O)C4O)C3OC3OCC(O)(CO)C3O)C(O)C2O)C(O)C(O)C1O` (stereo unspecified), the Potency result in experiment [1] and in experiment [2] was “inactive” in each case.
For the molecule `Nc1ccn([C@@H]2C(F)=C(CO)[C@@H](O)[C@H]2O)c(=O)n1`, the Potency result in experiment [1] and in experiment [2] was “inactive” throughout.
With `O=C(NC[C@H](O)CN1CCc2ccccc2C1)c1cc(NC2COC2)ncn1`, the Potency result in experiment [1] and in experiment [2] was “inactive” each time.
Regarding `O=C(OCc1cccc(O)c1O[C@@H]1O[C@H](CO)[C@@H](O)[C@H](O)[C@H]1O)C1(O)C(=O)C2C=CC1C1C=CC(=O)C(O)(C(=O)OCc3cccc(O)c3O[C@@H]3O[C@H](CO)[C@@H](O)[C@H](O)[C@H]3O)C21` (stereo partly specified), the Potency entry in experiment [1] and in experiment [2] was “inactive” each time.
